According to PubChem BioAssay (NCATS):
Results filed as inconclusive are left out. Entries that show only a call come without a potency. Activity calls are given as the source filed them. Calls come from the whole dose curve; as a rule, active = well fitted inhibition curve with a large enough effect; inconclusive = small, poorly fitted or top-dose-only effect; inactive = flat fitted curve, though single readings scatter.

Molecular target: Phospholipid hydroperoxide glutathione peroxidase GPX4 (Homo sapiens) (UniProt P36969)
Assay: Primary qHTS Assay for Inhibitors of Recombinant Selenoprotein Glutathione Peroxidase 4 (GPX4) (AID 1845192); note: nearly all actives have a fitted effect of over 65% in size
Settings: recombinant GPX4, GR-coupled NADPH fluorescence, 15 min; series mostly up to 50 µM
Summary of the method: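 NADPH consumption followed by fluorescence at 340/450 nm, t=0 and after 15 min at room temperature. Reaction started with cumene hydroperoxide (0.5 mM final) after 30 min compound–GPX4 preincubation; final 200 nM GPX4, 100 nM GR, 1 mM GSH, 0.5 mM NADPH.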

Chain of Phospholipid hydroperoxide glutathione peroxidase GPX4 (Homo sapiens) (P36969 whole entry, looked up): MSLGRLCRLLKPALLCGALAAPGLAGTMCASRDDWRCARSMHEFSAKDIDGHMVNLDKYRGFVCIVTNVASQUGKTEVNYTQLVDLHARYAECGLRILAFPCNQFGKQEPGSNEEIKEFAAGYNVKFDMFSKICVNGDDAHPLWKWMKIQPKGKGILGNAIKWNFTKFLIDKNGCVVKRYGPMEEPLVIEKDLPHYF

SMILES | Potency
CCOC(=O)O[C@]1(C(=O)OCCl)CC[C@H]2[C@@H]3CCC4=CC(=O)C=C[C@]4(C)[C@H]3[C@@H](O)C[C@@]21C | inactive
CCC(=O)O[C@]1(C(=O)COC)[C@@H](C)C[C@H]2[C@@H]3CCC4=CC(=O)C=C[C@]4(C)C3(F)[C@@H](O)C[C@@]21C (stereo partly specified) | inactive
O=C(O)c1ccccc1S | inactive
CC(=O)N[C@@H](CCC(N)=O)C(=O)O | inactive
CCn1ccc(NS(=O)(=O)c2ccc(N)cc2)nc1=O | inactive
CCCC(=O)O[C@]1(C(=O)CC)CC[C@H]2[C@@H]3CCC4=CC(=O)CC[C@]4(C)[C@H]3[C@@H](O)C[C@@]21C | inactive
C/C(=C(/OCCOc1ccc(Cl)cc1)c1ccc(Cl)cc1Cl)n1ccnc1 | inactive
O=C(c1ccccc1)c1ccccc1 | inactive
Cc1ccccc1N1CCN(CCc2nnc3n2CCCC3)CC1 | inactive
CCC(CN)=C(c1ccccc1)c1ccccc1 | inactive
CO[C@@H]1[C@@H](O[C@@H]2O[C@H](C)[C@@H](O[C@H]3C[C@@](C)(O)[C@@H](O)[C@H](C)O3)[C@H](N(C)C)[C@H]2O)[C@@H](CC=O)C[C@@H](C)[C@@H](O[C@@H]2CC[C@H](N(C)C)[C@@H](C)O2)/C=C/C=C/C[C@@H](C)OC(=O)C[C@H]1OC(C)=O | inactive
CC(C)(C)CC(=O)OCC(=O)[C@@]1(O)CC[C@H]2[C@@H]3CCC4=CC(=O)C=C[C@]4(C)[C@H]3[C@@H](O)C[C@@]21C | inactive
COC(=O)CCCCC(CCSS/C(CCO)=C(\C)N(C=O)Cc1cnc(C)nc1N)SC(C)=O (stereo unspecified) | inactive
CCOC(=O)c1cc(=O)c2c(OCC(COc3cccc4oc(C(=O)OCC)cc(=O)c34)OC(=O)[C@@H](N)CCCCN)cccc2o1 | inactive
CCCC(=O)OCOC(=O)C1=C(C)NC(C)=C(C(=O)OC)C1c1cccc(Cl)c1Cl (stereo unspecified) | inactive
Cc1c(C)c2c(c(C)c1OC(=O)CCC(=O)OCCO)CC[C@@](C)(CCC[C@H](C)CCC[C@H](C)CCCC(C)C)O2 | inactive
